# Source: PubChem (National Center for Advancing Translational Sciences (NCATS))
# G9a block: qHTS Assay for Inhibitors of Histone Lysine Methyltransferase G9a | G9a H3K9 monomethylation, AlphaScreen, 2 h | Histone-lysine N-methyltransferase EHMT2 (Homo sapiens), Q96KQ7 | Potency, µM (series often up to 102 µM), for inactives: at the highest dose activity, negative = inhibition, usual class: inhibitors | AID 504332, 2011 | actives 8.8% (n = 350,000); further: on the % scale 0 is the no-effect control and ±100 the full control effect; nearly all actives have a fitted effect of over 75% in size
#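 Methyltransferase reactions run at room temperature for 2 h (20 nM enzyme, 500 nM biotin-H3K9 peptide, 20 uM SAM) after a 15 min compound preincubation; product detected by AlphaScreen beads and anti-H3K9me1 antibody.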
# HP1b chromo inh: HTS for Inhibitors of HP1-beta Chromodomain Interactions with Methylated Histone Tails; Chromobox protein homolog 1 (Homo sapiens), P83916; AID 540317, 2011; AlphaScreen HP1-beta / biotin-H3K9me3 peptide binding; Potency, µM (series often up to 114 µM), for inactives: top-dose activity change, negative = inhibition, most hits filed as inhibitors; actives 0.56% (n = 390,000); further: nearly all actives have a fitted effect of over 70% in size
#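 HP1-beta protein (50 nM final) preincubated 30 min at room temperature with biotinylated H3(1-18)K9me3 peptide (50 nM) in PBS pH 7.4, 0.01% Tween-20, then compound added for 30 min. AlphaScreen streptavidin donor/nickel chelate acceptor beads (10 ug/mL final), 30 min dark, luminescence read.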
# BAZ2B inh: qHTS Assay for Inhibitors of BAZ2B. AID 504333, 2011. Bromodomain adjacent to zinc finger domain protein 2B (Homo sapiens), Q9UIF8. actives 4.4% (n = 360,000). Potency, µM (titrated, usually from 114 µM), for inactives: at the highest dose activity change, negative = inhibition, actives largely listed as inhibitors. AlphaScreen BAZ2B-H3K14Ac peptide displacement; further: on the % scale 0 is the no-effect control and ±100 the full control effect; nearly all actives have a fitted effect of over 60% in size
#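 BAZ2B (50 nM) with biotin-H3(5-23)K14Ac peptide (50 nM) in PBS pH 7.4, 0.01% Tween-20, preformed 30 min, then compound 30 min at room temperature; top concentration 110uM. AlphaScreen streptavidin donor/nickel chelate acceptor beads (10 ug/mL final), 20 min dark, signal read.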
# JMJD2A Tudor inh: qHTS Assay for Inhibitors of JMJD2A-Tudor Domain | Lysine-specific demethylase 4A (Homo sapiens), O75164 | AlphaScreen JMJD2A-Tudor / H3K4me3 peptide binding | Potency, µM (top dose mostly 114 µM), for inactives: at the top dose activity change, negative = inhibition, most hits filed as inhibitors | actives 4.4% (n = 390,000) | AID 504339, 2011; further: on the % scale 0 is the no-effect control and ±100 the full control effect; nearly all actives have a fitted effect of over 50% in size
# Sfp inh: qHTS Assay for Inhibitors of Bacillus subtilis Sfp phosphopantetheinyl transferase (PPTase). Biochemical Sfp PPTase activity, qHTS. AID 1490, 2009. Potency, µM, inactives show largest response in the series, negative = inhibition, actives largely listed as inhibitors. actives 3.5% (n = 310,000);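 further: the enzyme is Sfp with the accession as filed and its product quenches rhodamine fluorescence; 0% = enzyme reaction without inhibitor and -100% = no enzyme wells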
#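 With Hepes-Na pH 7.6 buffer containing 10 mM MgCl2, Sfp (15 nM) modified BHQ-2-YbbR (12.5 uM) using rhodamine-CoA (5 uM). Two reads 30 minutes apart at 525/598 nm yielded each well's rate.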
# PLK1 PBD block: qHTS for Inhibitors of PLK1-PDB (polo-like kinase 1 - polo-box domain): Primary Screen; Serine/threonine-protein kinase PLK1 (Homo sapiens), P53350; Plk1 PBD binding of FITC phosphopeptide, fluorescence polarization; Potency, µM, for the others: max response, negative = inhibition, actives largely listed as inhibitors; actives 2.8% (n = 360,000); AID 720504, 2013; further: series mostly up to about 57 µM; on the % scale 0 is the no-effect control and ±100 the full control effect; nearly all actives have a fitted effect of over 65% in size
# Target sequence (P53350 whole entry, looked up, the tested form may be a part): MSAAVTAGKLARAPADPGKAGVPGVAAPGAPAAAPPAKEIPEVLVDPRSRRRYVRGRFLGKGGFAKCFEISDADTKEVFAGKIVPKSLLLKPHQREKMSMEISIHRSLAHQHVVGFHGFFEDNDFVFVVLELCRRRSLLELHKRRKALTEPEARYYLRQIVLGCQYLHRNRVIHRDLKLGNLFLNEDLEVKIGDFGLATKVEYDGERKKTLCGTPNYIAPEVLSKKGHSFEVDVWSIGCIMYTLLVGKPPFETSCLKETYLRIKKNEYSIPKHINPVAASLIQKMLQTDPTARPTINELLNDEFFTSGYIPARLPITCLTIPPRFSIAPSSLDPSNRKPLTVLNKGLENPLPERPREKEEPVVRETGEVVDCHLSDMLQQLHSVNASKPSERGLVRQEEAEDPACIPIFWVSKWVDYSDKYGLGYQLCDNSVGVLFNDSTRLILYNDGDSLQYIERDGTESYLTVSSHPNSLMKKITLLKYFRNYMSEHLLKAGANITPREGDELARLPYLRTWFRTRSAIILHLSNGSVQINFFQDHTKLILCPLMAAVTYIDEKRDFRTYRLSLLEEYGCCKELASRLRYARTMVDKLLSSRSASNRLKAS
# An asterisk follows results filed as active; ? = inconclusive; · = no result given; [ ] = remark or other dose. This is a sample that favours compounds with a hit; in the whole collection about 12% have one here. The call rests on the fitted dose curve; in most records, active means well fitted curve in the direction sought with a large enough effect; inconclusive means small, poorly fitted or top-dose-only effect, or another doubt; inactive means no such curve, though single readings can be large; an effect the other way counts as inactive or inconclusive. Potency means the concentration at half of the fitted maximal effect.
SMILES,G9a block,HP1b chromo inh,BAZ2B inh,JMJD2A Tudor inh,Sfp inh,PLK1 PBD block
c1ccc2c(CSCCc3ccncc3)cccc2c1,-13%,25%,-19%[57.1 µM],-16%,50µM*,-23%
COc1ccc(CCNC(=O)CS(=O)(=O)Cc2nc(-c3cccc(Cl)c3)oc2C)cc1OC,-43%[59 µM],34%,-3%,-15%,·,·
CCCCNC(=S)NCCCN(Cc1ccc(Cl)c(Cl)c1)c1ccc(Br)cn1,·,·,·,-30%,·,·
Cc1cc(C)n(CCc2nc3c4ccccc4nc(N4CCN(c5ccccc5F)CC4)n3n2)n1,1%[59 µM],22%,0%,-7%,·,·
COc1ccc(CNC(=O)c2ccc3ccccc3n2)cc1OC,27%,29%,1%,-5%,2%,-6%
Cc1cc(C)nc(NS(=O)(=O)c2cccs2)c1,56µM*,8%,-4%,-6%,-8%,-8%
O=C(C[n+]1ccccc1)N/N=C/c1ccccc1C(F)(F)F,4%,34%,-5%,9%,7%,1%
Cc1cccc(N2CCN(c3ccc(NC(=O)c4ccccc4)cc3C(=O)O)CC2C)c1 (stereo unspecified),?,-1%,79µM*,89µM*,·,·
N#Cc1c(Cl)c(Cl)c2nnc(-c3ccc(Br)cc3)n2c1Cl,13µM*,·,56µM*,·,3%,·
O=C(CNCCCO)Nc1cc(C(F)(F)F)cc(NC(=O)CNCCCO)c1Cl,11µM*,34%,10%,-12%,5%,-5%
CN(Cc1ccccc1Br)C(=O)CSc1nnnn1C1CC1,?,45%,5%,8%,·,1%
O=C(NC1CCCc2ccccc21)c1ccccc1OC(F)F (stereo unspecified),7%[59 µM],36%,10%,20%,12%,8%
CCc1nnc(NC(=O)CSc2ccc(-c3ccc(-n4cccn4)cc3)nn2)s1,10µM*,31%,12%,-4%,·,-15%
CCOC(=O)c1ncn2c1C(=O)OC2(C)C,?,8%,?,18µM*,?,-1%
COC(=O)CSc1nc(C)cc(C)n1,-1%,-10%,-15%,14µM*,14%,7.5µM*
CCCC/C=C/[C@H](c1ccccc1)[C@H](CO)Cc1ccc([N+](=O)[O-])cc1,·,31%,·,-10%,11%,·
COc1ccc(NC(=O)c2cncc(Br)c2)cc1S(N)(=O)=O,7%,39%,1%,2%,14%,-5%
O=C(NC(=S)Nc1cccc2ncccc12)c1ccco1,45µM*,41%,-22%,-14%,-30%,-4%
CN(C)c1ccc(/C=N/N=C/c2ccccc2O)cc1,?,31%,-10%,3%,2%,2%
CCc1ccccc1N(C)C(=O)Cn1cnc2sc(C)c(S(=O)(=O)N3CCC(C)CC3)c2c1=O,-20%[59 µM],40%,-6%,-10%,·,·
Oc1cccc(C2c3[nH]c4ccccc4c3CCN2Cc2ccoc2)c1 (stereo unspecified),-39%,-16%,?,?,5%,-13%
O=C1CN(C(=O)COC(=O)/C=C/c2ccc(OC(F)F)cc2)c2ccccc2N1,-8%[59 µM],10%,-11%,-4%[57.1 µM],-6%,-8%
CCN(CC)c1ccc(NC(=O)c2sc3ccccc3c2Cl)cc1,5µM*,?,11µM*,11µM*,·,·
COc1ccc(N2CCN(C(=O)/C=C/c3ccco3)CC2)cc1,32µM*,18%,-30%,-26%,-20%,-7%
CCOc1ccc(-c2cc(N)n(S(=O)(=O)c3cccc4nsnc34)n2)cc1,22µM*,-12%,?,?,3%,-4%
SMILES,G9a block,HP1b chromo inh,BAZ2B inh,JMJD2A Tudor inh,Sfp inh,PLK1 PBD block
CCN(CC)C(=O)CN(C)S(=O)(=O)c1cccc2nsnc12,-2%[59 µM],30%,2%,-10%,0%,1%
CCCCCN(C(=O)CCC(=O)OCC(=O)Nc1ccc(C)cc1F)c1c(N)n(CCCC)c(=O)[nH]c1=O,11%,27%,-13%,-1%,6%,2%
CCOC(=O)CSc1nc2cc3c(cc2c(=O)n1Cc1ccc(C(=O)NCCc2ccc(OC)c(OC)c2)cc1)OCO3,7%[59 µM],33%,-3%,-13%,·,·
c1ccc(-n2nc3c(ccc4cnnc43)[nH]2)cc1,18µM*,-6%,50µM*,16%[11.4 µM],-10%,-30%
S=C(Nc1ccccc1)Nc1nc2ccccc2n1CCOc1ccccc1,-39%[59 µM],-10%,6.3µM*,45µM*,21%,-22%
CO[C@H]1CN(C)C(=O)c2cc(NC(=O)C3CCOCC3)ccc2OC[C@H](C)N(Cc2nccs2)C[C@H]1C,·,·,·,·,·,-14%
O=[N+]([O-])c1cc(Br)c(OCc2nnc(-c3ccccc3)o2)c(Br)c1,28µM*,-3%,?,-55%,5%,-6%
O=C(NN=C1C2CC3CC1CC(Cl)(C3)C2)c1ccccn1,-7%,39%,-16%,-23%,7.9µM*,-14%
COc1ccc(S(=O)(=O)N2CCN(c3ccccc3OC)CC2)cc1-c1noc(C)n1,?,23%,?,-12%,·,·
O=C(NCC1CCCO1)C(c1cccs1)N(Cc1cccs1)C(=O)c1ccc(-c2ccccc2)[nH]1 (stereo unspecified),?,?,?,?,7%,-6%
CC1CCc2cc(F)ccc2N1C(=O)c1cc2nc(-c3ccco3)cc(C(F)(F)F)n2n1 (stereo unspecified),50µM*,26%,3%,2%,-9%,-6%
CC(C)(C)OC(=O)N(CCc1ccccc1)Cc1cccc(OCc2cccc(NC(=O)c3ccccc3)c2)c1,·,20%,·,?,·,24µM*
O=C(COC(=O)c1cc(Cl)ccc1O)NCCNC(=O)COC(=O)c1cc(Cl)ccc1O,40µM*,9%,10%,-12%,10%,-4%
CCOC(=O)CCc1n[nH]c(=O)[nH]c1=O,8%[12.7 µM],35%,-2%,9%,3%,-7%
O=C(c1cc(-c2cccc(O)c2)on1)N1CCN(C(c2ccccc2)c2ccccc2)CC1,45µM*,9%,-8%,?,19%,6%
Cc1ccccc1CN1CCN(Cc2ccccc2C(F)(F)F)CC1,2.8µM*,-32%,28µM*,2.8µM*,?,4%
CC(C)CS(=O)(=O)C1=NSC2=NC(=O)/C(=C\c3ccc(OC(=O)c4ccco4)cc3)C(=N)N21,·,2%,?,-36%,-16%,24µM*
COc1ccc(OC)c(NC(=O)c2cn(CC(C)C)c(=O)c3cc(OC)c(OC)cc23)c1,-43%[59 µM],10%,?,-36%,·,·
O=C1C(=O)N(c2nccs2)C(c2ccccc2F)/C1=C(\O)c1ccc2c(c1)OCCO2 (stereo unspecified),-11%[0.0925 µM],0%,50µM*,?,-3%,-18%
